# Experimental data: PubChem BioAssay (EPA / NIEHS)
# Calls of active or inactive are those of the source. How the source made its calls: active means hit-call score of the fitted dose curve at least 0.9, where 1 is the maximum; inactive means score below 0.9.
# What was measured:
# [1] = molecular target: Transcription factor E2F1 (Homo sapiens) (UniProt Q01094); test: ATG_E2F_CIS: Attagene CIS-FACTORIAL HepG2 Assay for human E2F Transcription Factor 1 (AID 2282935); details: HepG2 Attagene cis-reporter, E2F reporter RNA transcripts; actives raise or lower the signal
# Outline: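 HepG2 cells transiently transfected with multiplexed cis-element reporter units, dosed for 24 h. Reporter mRNA measured by RT-PCR, 6-FAM primer-extension labeling, HpaI digestion and capillary electrophoresis; bidirectional fit versus DMSO baseline.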
# [2] = ATG_E_Box_CIS: Attagene CIS-FACTORIAL HepG2 Assay for human Enhancer Box (E-box) (AID 2282936); details: HepG2 E-box cis-reporter transcription, actives raise or lower the signal
# Outline: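 HepG2 cells transiently transfected with multiplexed cis-element reporter units sensing endogenous transcription factor activity; 24 h compound exposure. Reporter mRNA measured by RT-PCR, 6-FAM primer extension, HpaI digestion and capillary electrophoresis; bidirectional fit versus DMSO.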
# [3] = ATG_M_61_CIS: Attagene CIS-FACTORIAL HepG2 Assay for M61 Transcription Factor (Internal Marker) (AID 2282937); details: HepG2 Attagene CIS-FACTORIAL M61 internal marker reporter; actives raise or lower the signal
# Outline: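 Background-control endpoint: HepG2 cells with cis-regulated reporter constructs, 24 h exposure, reporter mRNA detected via fluorescent primer extension and capillary electrophoresis; values from bidirectional fitting with DMSO baseline.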
# [4] = ATG_EGR_CIS: Attagene CIS-FACTORIAL HepG2 Assay for human Early Growth Response 1 (EGR1) (AID 2282938); details: HepG2 Attagene CIS-FACTORIAL EGR reporter mRNA; actives raise or lower the signal
# Outline: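 Endpoint derived by bidirectional fitting versus DMSO vehicle. Method: cis-promoter reporter units transfected into HepG2, 24 h dosing, RNA isolation, RT-PCR with 6-FAM primer extension and HpaI digestion, then capillary electrophoresis fluorescence detection.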
# [5] = ATG_ERE_CIS: Attagene CIS-FACTORIAL HepG2 Assay for Estrogen Response Element (ERE) (AID 2282940); details: HepG2 ERE cis-reporter, Attagene RNA transcript; actives raise or lower the signal
# Outline: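 Readout: reporter mRNA induction by RT-PCR, FAM-labelled primer extension, HpaI digestion and capillary electrophoresis, 24 h after dosing transfected HepG2 cells. Endogenous transcription factors act on cis-element-regulated reporters. Gain or loss fitted against DMSO.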
# [6] = ATG_Ets_CIS: Attagene CIS-FACTORIAL HepG2 Assay for human Erythroblast Transformation Specific (ETS) (AID 2282941); details: HepG2 ETS cis-reporter transcription, actives raise or lower the signal
# Outline: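 Human HepG2 hepatoma cells were transiently transfected with promoter-driven reporter constructs and treated for 24 hours. Reporter transcripts were quantified by RT-PCR with fluorescent primer extension; bidirectional curve fitting used DMSO as reference.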
# [7] = molecular target: Hepatocyte nuclear factor 3-beta (Homo sapiens) (UniProt Q9Y261); test: ATG_FoxA2_CIS: Attagene CIS-FACTORIAL HepG2 Assay for human Forkhead box A2 (FOXA2) (AID 2282942); details: HepG2 cis-reporter transcription factor activity, 24 h; actives raise or lower the signal
# Outline: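 Measured: reporter mRNA induction or loss in HepG2 transiently carrying multiple cis-regulated reporter units, 24 h after dosing. Quantified by RT-PCR plus capillary electrophoresis, normalised to DMSO.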
# [8] = ATG_FoxO_CIS: Attagene CIS-FACTORIAL HepG2 Assay for human Forkhead box O (FoxO) (AID 2282943); details: HepG2 Attagene cis-reporter, FoxO element, mRNA; actives raise or lower the signal
# Outline: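 HepG2 cells transiently transfected with cis-promoter-driven multiple reporter transcription units; 24 h after chemical dosing, reporter mRNA quantified by RT-PCR, fluorescent primer extension, HpaI digestion and capillary electrophoresis. Bidirectional fitting versus DMSO baseline.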
# [9] = ATG_GATA_CIS: Attagene CIS-FACTORIAL HepG2 Assay for human GATA Binding Protein (AID 2282944); details: HepG2 GATA cis-element reporter, Attagene multiplex mRNA; actives raise or lower the signal
# Outline: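 Read-out: fluorescent reporter mRNA fragments resolved by capillary electrophoresis after RT-PCR. Human liver HepG2 cells carried transiently transfected cis-regulated reporter constructs; chemicals incubated 24 h; gain or loss of signal fitted relative to DMSO.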
# [10] = ATG_GLI_CIS: Attagene CIS-FACTORIAL HepG2 Assay for human Zinc Finger Protein GLI1 (AID 2282945); details: HepG2, Attagene cis-factorial reporter mRNA, GLI element; actives raise or lower the signal
# Outline: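 HepG2 cells transiently transfected with cis-promoter multiplexed reporter units report endogenous transcription factor activity. After 24 h chemical exposure, reporter mRNA was quantified by RT-PCR, 6-FAM labelling, HpaI digestion and capillary electrophoresis, with bidirectional fitting against DMSO.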
# [11] = ATG_ISRE_CIS: Attagene CIS-FACTORIAL HepG2 Assay for human Interferon Regulatory Factor 1 (IRF1) binding to an Interferon-Stimulated Response Element (ISRE) (AID 2282948); details: HepG2 ISRE cis-reporter (Attagene), mRNA transcription readout; actives raise or lower the signal
# Outline: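 Cell-based cis-reporter assay; HepG2; 24 h exposure; reporter mRNA by RT-PCR plus capillary electrophoresis fluorescence; activity in either direction scored relative to DMSO.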
# [12] = ATG_M_32_CIS: Attagene CIS-FACTORIAL HepG2 Assay for M32 Transcription Factor (Internal Marker) (AID 2282949); details: HepG2 Attagene cis-factorial M32 reporter, mRNA; actives raise or lower the signal;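 further: background control marker of the multiplexed CIS panel rather than a real target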
# Outline: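 Following 24 h chemical exposure of HepG2 cells transiently expressing cis-promoter reporter constructs, reporter transcript levels were determined by RT-PCR with fluorescent labelling and capillary electrophoresis, then fitted bidirectionally against DMSO.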
# [13] = molecular target: Hypoxia-inducible factor 1-alpha (Homo sapiens) (UniProt Q16665); test: ATG_HIF1a_CIS: Attagene CIS-FACTORIAL HepG2 Assay for human Hypoxia Inducible Factor 1 (HIF1A) (AID 2282951); details: HepG2 Attagene cis-factorial HIF1a reporter transcription; actives raise or lower the signal
# Outline: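 Dosed 24 h, transfected HepG2 cells yielded total RNA whose reporter transcripts were RT-PCR-amplified and sized by capillary electrophoresis using fluorescent labelling; DMSO defined baseline, with gain and loss of signal both fitted.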
# [14] = molecular target: Hepatocyte nuclear factor 6 (Homo sapiens) (UniProt Q9UBC0); test: ATG_HNF6_CIS: Attagene CIS-FACTORIAL HepG2 Assay for human Hepatocyte Nuclear Factor 6 (HNF6) (AID 2282952); details: HepG2 Attagene cis-factorial HNF6 reporter transcription; actives raise or lower the signal
# Outline: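 Reporter mRNA induction or loss in HepG2 after 24 h exposure; transient cis-MRTU transfection; fragments quantified by capillary electrophoresis; bidirectional analysis, DMSO as negative control.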
# [15] = molecular target: Heat shock factor protein 1 (Homo sapiens) (UniProt Q00613); test: ATG_HSE_CIS: Attagene CIS-FACTORIAL HepG2 Assay for human Heat Shock Transcription Factor 1 (HSE) (AID 2282953); details: HepG2 HSE cis-reporter, Attagene RNA transcription; actives raise or lower the signal
# Outline: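 Read-out: fluorescence of reporter-specific RT-PCR fragments separated by capillary electrophoresis. HepG2 carrying transfected cis-element reporter units; 24 h dosing; activity fitted in both directions relative to DMSO baseline.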
# [16] = ATG_MRE_CIS: Attagene CIS-FACTORIAL HepG2 Assay for human Metal Responsive Element (MRE) (AID 2282954); details: HepG2 MRE cis-reporter transcription, Attagene multiplex; actives raise or lower the signal
# Outline: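 HepG2 cells transiently transfected with multiple cis-element reporter units measure endogenous MTF1-driven transcription. After 24 h compound exposure, reporter mRNA is quantified by RT-PCR with 6-FAM labelling, HpaI digestion and capillary electrophoresis; bidirectional fits versus DMSO.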
# [17] = molecular target: Bile acid receptor (Homo sapiens) (UniProt Q96RI1); test: ATG_IR1_CIS: Attagene CIS-FACTORIAL HepG2 Assay for human Nuclear Receptor Subfamily 1 Group H Member 4 (NR1H4), IR1 submotif (AID 2282946); details: IR1 reporter transcription, actives raise or lower the signal
# Outline: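 Transient MRTU transfection, HepG2; 24 h dosing; RNA → RT-PCR → 6-FAM primer extension → HpaI digest → capillary electrophoresis fluorescence. Gain/loss of signal fitted relative to DMSO.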
# [18] = ATG_M_19_CIS: Attagene CIS-FACTORIAL HepG2 Assay for M19 Transcription Factor (Internal Marker) (AID 2282939); details: HepG2 Attagene CIS-FACTORIAL M19 internal marker reporter; actives raise or lower the signal
# Outline: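 Readout: fluorescent reporter-transcript fragments by capillary electrophoresis after RT-PCR. Human HepG2 liver cells carried transfected MRTU constructs reporting endogenous transcription-factor activity; exposure 24 h. Gain or loss of signal fitted relative to DMSO.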
# [19] = ATG_M_06_CIS: Attagene CIS-FACTORIAL HepG2 Assay for M06 Transcription Factor (Internal Marker) (AID 2282950); details: HepG2 Attagene CIS-FACTORIAL M06 internal marker reporter; actives raise or lower the signal
# Outline: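 Terse: HepG2, transient MRTU transfection (FuGene 6), 24 h dosing; total RNA, oligo(dT) RT, PCR, FAM label, HpaI cut, capillary electrophoresis; bidirectional fit vs DMSO baseline; background-control endpoint.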
# [20] = ATG_GRE_CIS: Attagene CIS-FACTORIAL HepG2 Assay for human Glucocorticoid Response Elements (GRE) (AID 2282947); details: HepG2 GRE cis-reporter, Attagene multiplex mRNA; actives raise or lower the signal
# Outline: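 HepG2 cells transiently transfected with multiple cis-promoter reporter units measure endogenous TF activity; 24 h compound exposure. Reporter mRNA quantified by RT-PCR, FAM labelling, HpaI digestion and capillary electrophoresis; bidirectional fit vs DMSO baseline.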
# Heat shock factor protein 1 (Homo sapiens), sequence (Q00613 whole entry, looked up, the tested form may be a part): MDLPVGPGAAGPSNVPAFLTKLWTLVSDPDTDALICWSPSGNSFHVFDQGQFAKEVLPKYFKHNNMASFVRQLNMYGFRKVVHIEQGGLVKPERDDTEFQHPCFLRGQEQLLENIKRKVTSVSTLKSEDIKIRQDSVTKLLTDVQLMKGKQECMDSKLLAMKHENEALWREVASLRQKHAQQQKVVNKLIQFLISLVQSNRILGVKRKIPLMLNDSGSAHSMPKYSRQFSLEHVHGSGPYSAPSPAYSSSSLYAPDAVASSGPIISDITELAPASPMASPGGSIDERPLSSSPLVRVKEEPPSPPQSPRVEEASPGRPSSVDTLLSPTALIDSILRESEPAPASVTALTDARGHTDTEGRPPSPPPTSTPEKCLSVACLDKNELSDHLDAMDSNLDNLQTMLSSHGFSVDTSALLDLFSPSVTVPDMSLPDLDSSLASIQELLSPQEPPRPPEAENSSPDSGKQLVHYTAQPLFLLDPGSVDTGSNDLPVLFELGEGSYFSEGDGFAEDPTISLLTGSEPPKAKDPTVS
# Hypoxia-inducible factor 1-alpha (Homo sapiens), sequence (Q16665 whole entry, looked up): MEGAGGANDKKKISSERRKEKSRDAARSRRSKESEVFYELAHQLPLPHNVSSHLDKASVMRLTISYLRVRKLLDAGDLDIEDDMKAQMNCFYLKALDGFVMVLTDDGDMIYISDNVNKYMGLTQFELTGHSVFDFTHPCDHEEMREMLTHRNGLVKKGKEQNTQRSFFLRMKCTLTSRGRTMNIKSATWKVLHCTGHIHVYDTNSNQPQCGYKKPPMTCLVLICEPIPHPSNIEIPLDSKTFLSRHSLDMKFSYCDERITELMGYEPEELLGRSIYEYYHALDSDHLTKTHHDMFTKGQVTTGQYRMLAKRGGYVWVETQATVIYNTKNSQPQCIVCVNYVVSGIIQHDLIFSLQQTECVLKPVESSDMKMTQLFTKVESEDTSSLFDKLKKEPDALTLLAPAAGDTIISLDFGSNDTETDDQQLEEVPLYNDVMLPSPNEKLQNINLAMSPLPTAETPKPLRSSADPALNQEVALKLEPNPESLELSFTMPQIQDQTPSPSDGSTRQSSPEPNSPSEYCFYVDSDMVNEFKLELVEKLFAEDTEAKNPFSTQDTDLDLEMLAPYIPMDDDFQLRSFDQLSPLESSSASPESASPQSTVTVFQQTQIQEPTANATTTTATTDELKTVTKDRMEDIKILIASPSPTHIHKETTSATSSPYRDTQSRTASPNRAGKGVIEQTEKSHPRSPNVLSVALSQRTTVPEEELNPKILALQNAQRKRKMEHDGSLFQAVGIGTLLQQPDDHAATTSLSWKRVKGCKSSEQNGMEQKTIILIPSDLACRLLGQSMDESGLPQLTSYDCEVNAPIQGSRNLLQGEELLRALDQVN
# Transcription factor E2F1 (Homo sapiens), sequence (Q01094 whole entry, looked up): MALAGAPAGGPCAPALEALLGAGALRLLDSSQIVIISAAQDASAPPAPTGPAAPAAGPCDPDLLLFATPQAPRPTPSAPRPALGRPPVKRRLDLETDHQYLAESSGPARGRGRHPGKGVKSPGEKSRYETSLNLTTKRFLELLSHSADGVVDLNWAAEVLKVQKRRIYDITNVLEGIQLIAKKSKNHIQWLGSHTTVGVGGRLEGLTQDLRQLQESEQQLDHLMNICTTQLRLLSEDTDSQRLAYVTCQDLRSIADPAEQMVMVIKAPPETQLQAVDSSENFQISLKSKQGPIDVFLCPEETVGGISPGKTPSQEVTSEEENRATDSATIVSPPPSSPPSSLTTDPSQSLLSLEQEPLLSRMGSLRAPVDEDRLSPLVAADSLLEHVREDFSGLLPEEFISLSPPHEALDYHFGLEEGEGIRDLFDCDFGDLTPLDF
# Hepatocyte nuclear factor 6 (Homo sapiens), sequence (Q9UBC0 whole entry, looked up, the tested form may be a part): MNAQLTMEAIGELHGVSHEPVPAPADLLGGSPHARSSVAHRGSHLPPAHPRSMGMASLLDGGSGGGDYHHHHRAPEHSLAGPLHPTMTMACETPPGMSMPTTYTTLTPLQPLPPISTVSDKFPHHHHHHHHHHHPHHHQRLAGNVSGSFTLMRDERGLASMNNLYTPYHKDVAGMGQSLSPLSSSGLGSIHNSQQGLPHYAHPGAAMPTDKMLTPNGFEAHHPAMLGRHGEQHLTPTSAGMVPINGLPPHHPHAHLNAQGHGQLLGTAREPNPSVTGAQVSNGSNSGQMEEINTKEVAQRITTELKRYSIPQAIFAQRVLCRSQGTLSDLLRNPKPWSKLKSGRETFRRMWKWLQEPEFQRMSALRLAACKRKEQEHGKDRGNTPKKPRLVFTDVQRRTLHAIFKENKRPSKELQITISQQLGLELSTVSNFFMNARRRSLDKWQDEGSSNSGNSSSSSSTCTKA
# Hepatocyte nuclear factor 3-beta (Homo sapiens), sequence (Q9Y261 whole entry, looked up): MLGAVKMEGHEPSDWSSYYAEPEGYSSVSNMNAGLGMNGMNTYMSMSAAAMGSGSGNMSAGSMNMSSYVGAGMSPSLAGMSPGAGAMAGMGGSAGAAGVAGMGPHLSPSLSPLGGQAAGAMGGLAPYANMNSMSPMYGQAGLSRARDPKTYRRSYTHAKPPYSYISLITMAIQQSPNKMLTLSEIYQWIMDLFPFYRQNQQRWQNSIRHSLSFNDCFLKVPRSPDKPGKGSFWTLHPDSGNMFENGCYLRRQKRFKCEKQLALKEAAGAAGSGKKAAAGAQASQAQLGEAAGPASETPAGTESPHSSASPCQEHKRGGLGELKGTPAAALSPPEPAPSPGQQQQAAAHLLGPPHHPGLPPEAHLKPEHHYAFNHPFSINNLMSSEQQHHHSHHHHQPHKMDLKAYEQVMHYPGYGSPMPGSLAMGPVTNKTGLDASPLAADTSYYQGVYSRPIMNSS
# Bile acid receptor (Homo sapiens), sequence (Q96RI1 whole entry, looked up): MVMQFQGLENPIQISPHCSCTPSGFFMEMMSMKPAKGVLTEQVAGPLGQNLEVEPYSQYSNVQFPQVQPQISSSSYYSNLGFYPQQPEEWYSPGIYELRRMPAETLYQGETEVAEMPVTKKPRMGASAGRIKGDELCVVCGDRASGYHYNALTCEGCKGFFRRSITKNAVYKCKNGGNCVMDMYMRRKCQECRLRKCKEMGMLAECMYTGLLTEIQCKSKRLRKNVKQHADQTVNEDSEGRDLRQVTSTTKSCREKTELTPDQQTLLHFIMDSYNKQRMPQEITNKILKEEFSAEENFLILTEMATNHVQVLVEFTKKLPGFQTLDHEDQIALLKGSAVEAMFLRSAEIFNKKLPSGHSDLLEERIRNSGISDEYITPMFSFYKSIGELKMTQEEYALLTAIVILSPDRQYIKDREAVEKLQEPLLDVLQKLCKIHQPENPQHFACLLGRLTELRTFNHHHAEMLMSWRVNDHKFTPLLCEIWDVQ
structure (smiles),measurement,setting,value
CCCCCCCC(=O)N(C)C,outcome,[1],inactive
same,outcome,[2],inactive
same,outcome,[3],inactive
same,outcome,[4],inactive
same,outcome,[5],inactive
same,outcome,[6],inactive
same,outcome,[7],inactive
same,outcome,[8],inactive
same,outcome,[9],inactive
same,outcome,[10],inactive
same,outcome,[11],inactive
same,outcome,[12],inactive
same,outcome,[13],inactive
same,outcome,[14],inactive
same,outcome,[15],inactive
same,outcome,[16],inactive
CCCCCCOC(C)=O,outcome,[1],inactive
same,outcome,[2],inactive
same,outcome,[3],inactive
same,outcome,[4],inactive
same,outcome,[5],inactive
same,outcome,[6],inactive
same,outcome,[7],inactive
same,outcome,[8],inactive
same,outcome,[9],inactive
same,outcome,[10],inactive
same,outcome,[17],inactive
same,outcome,[11],inactive
same,outcome,[12],inactive
same,outcome,[13],inactive
same,outcome,[14],inactive
same,outcome,[16],inactive
COc1ccc(C(C)=O)cc1,outcome,[1],inactive
same,outcome,[2],inactive
same,outcome,[3],inactive
same,outcome,[4],inactive
same,outcome,[18],inactive
same,outcome,[6],inactive
same,outcome,[7],inactive
same,outcome,[8],inactive
same,outcome,[9],inactive
same,outcome,[10],inactive
same,outcome,[19],inactive
same,outcome,[13],inactive
same,outcome,[14],inactive
same,outcome,[15],inactive
same,outcome,[16],inactive
C=CC(=O)OCCCCCC,outcome,[1],inactive
same,outcome,[2],inactive
same,outcome,[3],inactive
same,outcome,[4],inactive
same,outcome,[18],inactive
same,outcome,[6],inactive
same,outcome,[7],inactive
same,outcome,[8],inactive
same,outcome,[9],inactive
same,outcome,[10],inactive
same,outcome,[11],inactive
same,outcome,[12],inactive
same,outcome,[19],inactive
same,outcome,[14],inactive
same,outcome,[15],inactive
same,outcome,[16],inactive
CC1(C)CC(=O)CC(C)(C)N1,outcome,[1],inactive
same,outcome,[2],inactive
same,outcome,[3],inactive
same,outcome,[18],inactive
same,outcome,[5],inactive
same,outcome,[6],inactive
same,outcome,[7],inactive
same,outcome,[8],inactive
same,outcome,[9],inactive
same,outcome,[10],inactive
same,outcome,[20],inactive
same,outcome,[11],inactive
same,outcome,[12],inactive
same,outcome,[19],inactive
same,outcome,[13],inactive
same,outcome,[14],inactive
same,outcome,[15],inactive
same,outcome,[16],inactive
C=CCOCC(O)CO (configuration not stated),AC50,[1],149 µM (active)
same,outcome,[2],inactive
same,outcome,[3],inactive
same,outcome,[18],inactive
same,outcome,[6],inactive
same,outcome,[7],inactive
same,outcome,[8],inactive
same,AC50,[9],164 µM (active)
same,outcome,[10],inactive
same,outcome,[17],inactive
same,outcome,[20],inactive
same,outcome,[11],inactive
same,outcome,[19],inactive
same,outcome,[13],inactive
same,outcome,[14],inactive
same,outcome,[15],inactive
O=S1(=O)CC=CC1,outcome,[1],inactive
same,outcome,[2],inactive
same,outcome,[3],inactive
same,outcome,[18],inactive
same,outcome,[5],inactive
same,outcome,[6],inactive
same,outcome,[7],inactive
same,outcome,[8],inactive
same,outcome,[10],inactive
same,outcome,[20],inactive
same,outcome,[11],inactive
same,outcome,[19],inactive
same,outcome,[13],inactive
same,outcome,[14],inactive
same,outcome,[15],inactive
